According to PubChem BioAssay (NCI):
“And” between values parts separate entries of the source, which are not always exact repeats. Equal entries are not always repeated. The panel holds about 83,000 compounds, 20% with a hit somewhere; the sample as a whole holds those more often.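 Treatment: one concentration, 48 hours, 96-well format. Scoring: percent growth, with anything below 10 considered active.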 Values without a mark were called inactive. The source made the active and inactive calls. Where a SMILES comes first, the peptide text is derived from it. [ ]: non-standard residue; d: D form. ξ: configuration not given here. ξV = CC(C)C(N)C(=O)O

Each molecule was assayed on A549/ATCC NSCLC (assay: NCI-60 one-dose screen, 48 h (100 = growth as untreated, 0 = no growth, -100 = all killed)). Details: 0.0025 µM.
Protocol: Growth inhibition of the A549/ATCC human Non-Small Cell Lung tumor cell line is measured as a screen for anti-cancer activity. Cells are grown in 96 well plates and exposed to the test compound for 48 hours. Compounds are tested at a single concentration, which is 10^-5 M for most compounds. The reported endpoint is percent growth (GI% or GIPRCNT), where numbers from 0 - 100% represent growth inhibition, and numbers from -100% - 0 represent cell death. For example, a value of 40 represents 60% growth inhibition. A value of 0 means no net growth occurred over the course of the experiment. A value of -40 indicates 40% of cells at the beginning of the experiment died by the end of the experiment. A value of -100 means all cells are dead at the end of the experiment.
NCI-60 Human Tumor Cell Lines Screen was performed using the standard one-dose NCI protocol, which is described in more detail at https://dtp.cancer.gov/discovery_development/nci-60/default.htm.
Compounds with GIPRCNT values below 10 were considered active. Activity score was based on GIPRCNT using the following formula: […]
Score is 0 for GIPRCNT values of 100 or above, 50 for GIPRCNT values of 0, and 100 for GIPRCNT values of -100.

Q: With `COc1cccc2c1C(=O)c1c(O)c3c(c(O)c1C2=O)C[C@@](O)(C(=O)CO)C[C@@H]3OC1CC(N)C(O)C(C)O1` (stereo not given in full) as the molecule, how does the growth read?
A: 73%

Same assay, conditions: 1 µM

Q: With `COc1cccc2c1C(=O)c1c(O)c3c(c(O)c1C2=O)C[C@@](O)(C(=O)CO)C[C@@H]3OC1CC(N)C(O)C(C)O1` (stereo not given in full) as the molecule, how does the growth read?
A: 33.7%

Same assay, conditions: 2.5 µM

Q: For `COc1cccc2c1C(=O)c1c(O)c3c(c(O)c1C2=O)C[C@@](O)(C(=O)CO)C[C@@H]3OC1CC(N)C(O)C(C)O1` (stereo not given in full), which growth is on record?
A: 36.5%

Same assay, conditions: 10 µM

Q: `Nc1nc(=S)c2ncn(C3OC(CO)C(O)C3O)c2[nH]1` (stereo not given) was tested. Which growth did it give?
A: 92.9% and 27.9%

Q: Which growth does the source give for `N=S(c1ccccc1[N+](=O)[O-])c1ccccc1[N+](=O)[O-]` here?
A: 90.3%

Q: How did the growth turn out when `CN(C)C(=S)SC(=S)N(C)C` was run?
A: 95.9% and 86.6%

Q: How did the growth turn out when `CCCCCCCCCCSC(=N)N` was run?
A: 77%

Q: `Oc1ccc(N=Nc2ccccn2)c(O)c1` was tested. Which growth did it give?
A: 17.5%

Q: How did the growth turn out when `CN1CCN(CCCN2c3ccccc3Sc3ccc(C(F)(F)F)cc32)CC1` was run?
A: 59.4%

Q: How did the growth turn out when `CCCCCCCCCCCCSC(=NC)NC` was run?
A: 64.4% and 87.7%

Q: For `CO[C@H](C(=O)[C@@H](O)[C@@H](C)O)[C@@H]1Cc2cc3cc(OC4CC(OC5CC(O)C(O)C(C)O5)C(O)C(C)O4)c(C)c(O)c3c(O)c2C(=O)[C@H]1OC1CC(OC2CC(OC3CC(C)(O)C(O)C(C)O3)C(O)C(C)O2)C(O)C(C)O1` (stereo not given in full), which growth is on record?
A: 2.67% (active)

Q: For `CSC1SCC2C(=O)N(C)C(C(C)C)C(=O)OCC(NC(=O)c3cnc4ccccc4n3)C(=O)NC(C)C(=O)N(C)C1C(=O)N(C)C(C(C)C)C(=O)OCC(NC(=O)c1cnc3ccccc3n1)C(=O)NC(C)C(=O)N2C` (stereo not given), which growth is on record?
A: -15.2% (active)

Q: `O=C(/C=C/c1ccccn1)c1ccccc1` was tested. Which growth did it give?
A: 76.3%

Q: With `CC(=O)Nc1cc(C)ccc1C` as the molecule, how does the growth read?
A: 100%

Q: For `CC(=O)OCC(OC(C)=O)C(OC(C)=O)C(OC(C)=O)C(OC(C)=O)C(/C=N/Nc1ccccc1)=N/Nc1ccccc1` (stereo not given), which growth is on record?
A: 60.9%

Q: For `COc1ccc(CC(=O)c2ccc(O)cc2O)cc1`, which growth is on record?
A: 109%

Q: With `COc1cccc2c1C(=O)c1c(O)c3c(c(O)c1C2=O)C[C@@](O)(C(=O)CO)C[C@@H]3OC1CC(N)C(O)C(C)O1` (stereo not given in full) as the molecule, how does the growth read?
A: -30.5% (active)

Q: How did the growth turn out when `O=c1ccn(C2CC(O)C(COC(c3ccccc3)(c3ccccc3)c3ccccc3)O2)c(=O)[nH]1` (stereo not given) was run?
A: 74.8%

Q: How did the growth turn out when `O=[N+]([O-])C1=C(c2ccccc2)SC=C(c2ccccc2)S1` was run?
A: 62.4%

Q: For `CCN1/C(=C/C=C/C=C/c2sc3ccccc3[n+]2CC)Sc2ccccc21`, which growth is on record?
A: -64.5% (active)

Q: With `CC(C)C(NC(=O)CN)C(=O)O` (stereo not given) (H-Gly-[ξV]-OH) as the molecule, how does the growth read?
A: 95% and 99.2%

Q: How did the growth turn out when `COC(=O)C1C(O)C(C)C(O)C(C)C=C(C)C2=C3C(=C(C)C(=O)c4c(O)c(c(C)c(OC(C)=O)c43)NC(=O)C(C)=C/C=C\C(C)C(O)C(C)C1O)OCO2` (stereo not given) was run?
A: 112%

Q: With `COC(=O)C1=COC(C)C2C[n+]3ccc4c([nH]c5ccccc54)c3CC12` (stereo not given) as the molecule, how does the growth read?
A: 103% and 76.7%

Q: With `COc1c(O)cc2oc3cc(O)c(CC=C(C)C)c(O)c3c(=O)c2c1CC=C(C)C` as the molecule, how does the growth read?
A: 54.3%

Q: How did the growth turn out when `OC(CN1CCCC2CCCCC21)c1cc2ccccc2c2ccccc12` (stereo not given) was run?
A: 51.5%

Q: `NNc1c2ccccc2nc2ccccc12` was tested. Which growth did it give?
A: 23.6%

Q: With `Cc1cc(NS(=O)(=O)c2ccc(N=Nc3cc(N=Nc4ccc(S(=O)(=O)Nc5cc(C)nc(C)n5)cc4)c4c(NC(=O)C(Cl)Cl)cccc4c3OC(=O)C(Cl)Cl)cc2)nc(C)n1` (tested in a mixture with another compound) as the molecule, how does the growth read?
A: 98.9% and 95.2%

Q: `CCN(CC)c1ccc(NC(C(=O)c2ccccc2)c2ccccc2)cc1` (stereo not given) was tested. Which growth did it give?
A: 92.5%

Q: How did the growth turn out when `CCC(C)(C)c1cc(O)c(C(C)(C)CC)cc1O` was run?
A: 49.9%

Q: `CCCCCCCCCCCCCCCCCCOCC(COP(=O)([O-])OCC[N+](C)(C)C)OC` (stereo not given) was tested. Which growth did it give?
A: 97.5%

Q: `OCC(O)C(O)C(O)C(/C=N/Nc1ccccc1)=N/Nc1ccccc1` (stereo not given) was tested. Which growth did it give?
A: 87.3%

Q: Which growth does the source give for `Clc1cc(Cl)c(Cl)nn1` here?
A: 57.9%

Q: Which growth does the source give for `O=C(Nc1ccc(C(=O)O)c(O)c1)c1ccccc1` here?
A: 101% and 95.6%

Q: How did the growth turn out when `NNc1ccc2ccccc2c1` was run?
A: 102% and 106%

Q: With `Clc1ccc(/C=C/c2ccccn2)c(Cl)c1` as the molecule, how does the growth read?
A: 90%

Q: How did the growth turn out when `NC1=C(Cl)C(=O)c2ccccc2C1=O` was run?
A: 45%

Q: With `O=C(C(=Cc1ccccc1)C(=O)c1ccccc1)c1ccccc1` as the molecule, how does the growth read?
A: 81.6% and 83.1%

Q: With `O=C1C=CC(=CC=C2C=CN(CCCCCCCCCCCO)C=C2)C=C1` as the molecule, how does the growth read?
A: 46.3%

Q: Which growth does the source give for `Cc1nc(N=C(N)N)nc2ccc3ccccc3c12` here?
A: 20.6%

Same assay, conditions: 100 µM

Q: How did the growth turn out when `O=c1ccn(C2CC(O)C(COC(c3ccccc3)(c3ccccc3)c3ccccc3)O2)c(=O)[nH]1` (stereo not given) was run?
A: 44%
